This is a sample that favours compounds with a hit; in the whole collection about 18% have one here.
TDP1 block – inhibitors of human tyrosyl-DNA phosphodiesterase TDP1; Q9NUW8; recombinant TDP1, AlphaScreen DNA substrate cleavage; Potency, µM (top dose mostly 130 µM), without a hit: at the top dose activity change, negative = inhibition, usual class: inhibitors; hit rate 0.28% among 350,000; also: potency is read from the fitted curve at half-maximal effect; nearly all actives have a fitted effect of over 40% in size
Target sequence (Q9NUW8 whole entry, looked up): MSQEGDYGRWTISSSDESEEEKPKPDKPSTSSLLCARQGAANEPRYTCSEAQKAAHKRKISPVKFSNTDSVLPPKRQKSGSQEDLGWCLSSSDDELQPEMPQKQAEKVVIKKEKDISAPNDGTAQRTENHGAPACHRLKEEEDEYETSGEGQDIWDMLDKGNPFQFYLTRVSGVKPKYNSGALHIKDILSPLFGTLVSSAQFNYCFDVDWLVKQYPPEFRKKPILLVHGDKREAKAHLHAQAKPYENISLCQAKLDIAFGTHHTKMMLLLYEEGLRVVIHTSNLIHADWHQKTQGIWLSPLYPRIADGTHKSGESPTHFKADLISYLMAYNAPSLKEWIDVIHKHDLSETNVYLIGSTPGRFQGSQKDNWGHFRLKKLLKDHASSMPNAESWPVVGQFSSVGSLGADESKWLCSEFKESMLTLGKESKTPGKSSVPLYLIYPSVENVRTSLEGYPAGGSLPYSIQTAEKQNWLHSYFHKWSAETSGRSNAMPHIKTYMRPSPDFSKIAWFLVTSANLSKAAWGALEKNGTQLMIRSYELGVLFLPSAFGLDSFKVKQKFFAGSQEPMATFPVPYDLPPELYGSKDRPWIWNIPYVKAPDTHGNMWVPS
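Signal: AlphaScreen proximity between streptavidin donor and anti-FITC acceptor beads on intact substrate. Reaction: Tdp1 1 nM, substrate 15 nM final, 5 min RT after 15 min compound preincubation.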
IL1B secr inh – blocks inflammasome-driven IL-1 beta release. hit rate 4.7% among 360,000. AID 743279. activity change, % at 57.5 µM. THP-1 LPS/ATP IL-1B secretion, AlphaLISA, 16 h; hits give low values; in the data active = activity change below about -50%; inconclusive = mostly about -30% to -49%
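Secreted IL-1B measured by AlphaLISA bead assay after 16 h compound exposure of THP-1 cells; compounds (final up to 57.5 uM) added 1 h before LPS (250 ng/mL) and ATP (1.25 mM) stimulation; lower signal means less secretion.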
DT40 TDP1 no CPT – qHTS for Inhibitors of human tyrosyl-DNA phosphodiesterase 1 (TDP1): qHTS in cells in absence of CPT; DT40 Tdp1-/- hTDP1 cells, no CPT, ATP luminescence, 48 h; Potency, µM (highest dose often 46.2 µM), without a hit: top-dose activity change, negative = growth inhibition, most hits filed as inhibitors; hit rate 15% among 420,000; AID 686978, 2013; also: potency is read from the fitted curve at half-maximal effect; nearly all actives have a fitted effect of over 55% in size
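DT40 Tdp1-/-;hTDP1 cells, no CPT (DMSO vehicle only), 400 cells/well; compounds pin-transferred; ≥48 hr, 37 °C; CellTiter-Glo 30 min RT dark, luminescence read.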
Six1-Eya2 inh – inhibitors of human Six1/Eya2 interaction. activity change, % (test concentration not listed). hit rate 0.56% among 360,000. Q15475+O00167. AlphaScreen GST-Six1/His-Eya2 binding, biochemical; hits give low values; in the data active = activity change below about -65%; inconclusive = mostly about -30% to -63%
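AlphaScreen with GST-Six1 and His-Eya2 (5X mix: 250 nM and 500 nM), glutathione donor and nickel acceptor beads; buffer 50 mM Tris pH 8.0, 300 mM NaCl, 1 mM TCEP; 1 h at 37 C in the dark.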
TDP1 cell CPT – DT40-hTDP1 cell growth loss with CPT; chicken DT40 Tdp1-/-;hTDP1 cells + 20 nM CPT, ATP luminescence, 48 h; Potency, µM (highest dose often 46.2 µM), inactives show at the highest dose activity change, negative = growth inhibition, hits mostly inhibitors; hit rate 12% among 420,000; also: potency is read from the fitted curve at half-maximal effect; nearly all actives have a fitted effect of over 55% in size
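Cell growth measured by CellTiter-Glo luminescence after a minimum 48 h, 37 C compound exposure with 20 nM CPT in Tdp1-knockout DT40 cells stably expressing hTDP1, seeded 400/well; qHTS titration format.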
CtBP-E1A blk – inhibitors of CtBP/E1A interaction; AlphaScreen GST-E1A/His-CtBP binding, 1536-well; hits give low values; activity change, % (concentration not given with the values); hit rate 0.49% among 340,000; in the data active = activity change below about -65%; inconclusive = mostly about -30% to -63%
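Protein mix (5X: 125 nM each GST-E1A, His-CtBP) was incubated with pinned compound 2 h at 37 deg C in dark, in 50 mM Tris pH 8.0 buffer with 300 mM NaCl. Glutathione donor and nickel acceptor beads followed; AlphaScreen signal read after 1 h.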
* hit, by the source's call; ? = inconclusive; nt = not tested or not shown; [ ] = another dose, or the depositor's remark. Unless noted, calls follow the shape of the dose curve; as a rule, active = well fitted curve in the direction sought with a large enough effect; inconclusive = small, poorly fitted or top-dose-only effect, or another doubt; inactive = no such curve, though single readings can be large; an effect the other way counts as inactive or inconclusive. % is scaled to controls: 0 for no effect and ±100 for the full control effect.

SMILES	TDP1 block	IL1B secr inh	DT40 TDP1 no CPT	Six1-Eya2 inh	TDP1 cell CPT	CtBP-E1A blk
Cc1cc(=O)[nH]c(NN=C2C3CC4CC(C3)CC2C4)n1	0.0%	30.5	17.2%	-16.3	-3.8%	-1.3
Cc1cc(C)cc(NC(=O)c2cccc(C(=O)Nc3cc(C)cc(C)c3)n2)c1	nt	6.4	?	-9.2	?	-5.9
O=C(NC1CCCCC1)C(C1CC1)n1c(=O)c(-c2ccccc2)nc2ccccc21 (centres undefined)	nt	-10.2	16.4µM*	2.6	?	1.5
CNc1ncnc2c1ncn2[C@H]1CN(Cc2ccc(OC)cc2)C[C@@H](CO)O1	nt	-0.6	?	1.0	-20.5%	1.1
CCCCCCCCCCn1c2c(c(=N)c3c1CCC3)CCC2	5.4%	-95.5*	0.0291µM*	5.3	0.259µM*	-2.9
CCOC(=O)C1=C(COC(=O)/C=C/c2ccc(F)cc2)NC(=O)NC1C (centres undefined)	nt	-6.5	-24.8%	0.1	-28.1%	-2.4
COc1ccc(F)cc1-c1cc(C(=O)Nc2ccc(C)c(NS(C)(=O)=O)c2)[nH]n1	nt	-53.7*	16.4µM*	-4.7	18.4µM*	-7.9
CCOC(=O)c1cnc2cc(Cl)c(OC)cc2c1Nc1ccc(Br)cc1C	-1.9%	nt	-21.1%	nt	-20.8%	nt
CCOc1ccc(S(=O)(=O)NCCC(=O)Nc2cccc(C(=O)OC)c2)cc1	nt	-74.3*	-21.7%	-0.1	-0.2%	1.2
COCCn1c(=O)[nH]c2cc(C(=O)N3CCN(c4cc(C)ccc4C)CC3)ccc2c1=O	6.2%[0.0935 µM]	3.6	?	-8.4	?	-3.3
CCOC(=O)c1c(C)c(C(=O)N2CCc3ccccc3C2)c(C)n1CC	8.8%	16.9	25.9µM*	-11.8	?	-23.9
COc1ccccc1-c1nc(C(=O)NCC2CCCO2)cc2c1[nH]c1ccccc12 (centres undefined)	nt	-23.8	14.6µM*	-2.3	20.6µM*	3.8
CC1(C(=O)NS(=O)(=O)c2ccccc2)CCN1C(=O)c1cccc2ccccc12 (centres undefined)	nt	0.0	3.4%	-0.5	-18.1%	2.0
O=C(NC1(C(F)(F)F)NC(=O)N(c2ccc(F)c(Cl)c2)C1=O)c1ccncc1 (centres undefined)	4.3%	-3.3	-18.2%	-1.0	-16.5%	0.7
c1ccc(-c2nc(N3CCCC3)nc3ccccc23)cc1	5.5%	18.8	?	13.9	-29.7%	48.5
O=C(c1cc(COc2ccc3ncccc3c2)on1)N1CCCC1	2.7%	10.6	6.51µM*	8.6	7.31µM*	-17.3
CN(C(=O)CSc1nc2ccc(NC(=O)c3ccco3)cc2s1)c1ccccc1	0.5%	nt	23.1µM*	nt	18.4µM*	nt
CC(C)C(=O)Nc1ccc2nc(SCC(=O)N3CCOCC3)sc2c1	5.7%	nt	?	nt	-25.7%	nt
O=C(CSc1nc(-c2cccs2)cc(C(F)(F)F)n1)NCc1ccccc1	0.0%	-3.3	23.1µM*	1.1	?	3.3
Cc1ccc(OCCCn2c(=O)sc3ccccc32)cc1	nt	36.7	-14.6%	40.4	-3.0%	37.9
CC1CN(Cc2cccn2-c2ncccn2)Cc2cc(Cl)ccc2O1 (centres undefined)	nt	nt	?	nt	14.1%[9.04 µM]	nt
O=[N+]([O-])c1ccc(/C=N/NC(=S)Nc2ccccc2)o1	2.7%	-6.1	23.1µM*	-21.1	14.6µM*	-10.8
Cc1cccc(N/N=C/c2ccc(O)c(O)c2O)c1	9.8%	28.6	?	-2.0	?	-5.3
CCOc1ccccc1C(=O)N1CCc2cc(OC)c(OC)cc2C1COc1ccc(OC)cc1 (centres undefined)	10.4%	nt	20.6µM*	nt	?	nt
Cc1ccc(C(=O)O/N=C(\N)c2cccc([N+](=O)[O-])c2)cc1	2.9%	1.2	-15.4%	-4.7	-29.6%	-7.0
SMILES	TDP1 block	IL1B secr inh	DT40 TDP1 no CPT	Six1-Eya2 inh	TDP1 cell CPT	CtBP-E1A blk
CCOc1cccc(CNc2ccc(O)cc2)c1OCc1ccc(Cl)cc1	3.0%	-3.3	?	1.1	14.6µM*	?
CC1(C(=O)NCCC#N)CCN1C(=O)Cc1ccc(-c2ccccc2)cc1 (centres undefined)	nt	20.7	?	11.3	?	5.4
Oc1ccc(-c2cnns2)c(O)c1	0.0%	?	4.61µM*	0.9	4.11µM*	-3.5
Fc1ccc(Cc2cn3cc(-c4ccc(Cl)cc4)nc3s2)cc1	-3.2%	nt	-10.3%	nt	-15.6%	nt
O=C(N/N=C\c1ccc([N+](=O)[O-])o1)c1cncc(Br)c1	nt	-79.0*	6.51µM*	?	4.61µM*	?
CC(C)(C)NC(=O)CCN(/N=C/c1ccc([N+](=O)[O-])o1)C1=NS(=O)(=O)c2ccccc21	1.2%	7.5	14.6µM*	-87.5*	18.4µM*	-74.1*
Cn1c(SCC(=O)NC2CCCCC2)nnc1-c1cc2cc(Cl)ccc2o1	3.3%	-2.6	?	-6.8	?	5.2
CCC1CN(Cc2cn[nH]c2-c2ccc(OC)cc2)Cc2cc(OC)ccc2O1 (centres undefined)	nt	nt	?	nt	-4.2%[9.04 µM]	nt
COc1ccc(CCN2C(=O)C3C4CC(C5C(C(=O)NN)=NOC45)C3C2=O)cc1OC (centres undefined)	2.5%	-6.5	0.7%	8.3	1.3%	-1.4
CC(C)(C)[C@@H]1CCC(=O)N(CC[C@H](Sc2ccc(Br)cc2)c2ccccc2)CC1	-7.7%	0.0	11.2µM*	9.8	18.4µM*	-0.9
CCc1ccc(NC(=O)CC2C(=O)N(c3ccc(Cl)cc3)C(=O)N2C2CCCC2)cc1 (centres undefined)	5.6%	nt	18.4µM*	nt	?	nt
CCN(CC)S(=O)(=O)c1cccc(NC(=O)C2CC(=O)N(c3ccc4c(c3)OCCO4)C2)c1 (centres undefined)	1.9%	41.6	?	-1.7	8.9%	-4.0
CCOc1ccccc1NC(=O)CCc1c(C)nn(-c2ccc(N3CCOCC3)nn2)c1C	4.5%	nt	?	nt	?	nt
CCCC[C@@H]1CNC(=O)C(=O)N1CCc1cc(C(F)(F)F)cc(C(F)(F)F)c1	3.5%	-5.0	?	0.1	-29.0%	nt
CC(C)C[C@@H](CN1CCC[C@H]1CN1C(=O)C(=O)NC[C@@H]1Cc1ccccc1)N1C[C@H](Cc2ccccc2)N(CCc2ccccc2)C(=O)C1=O	nt	-77.4*	?	1.3	23.1µM*	-0.7
COc1cccc2c1N(C)C(=O)CC21C=CC(=O)C=C1	3.8%	nt	nt	nt	nt	nt
Cc1ccc(S(=O)(=O)NCC(=O)OCN2C(=O)c3ccccc3C2=O)cc1	2.3%	17.0	20.6µM*	-2.6	?	4.0
